High-throughput results from PubChem.
HTT ATP protect: qHTS Multiplex Assay to Identify Dual Action Probes in a Cell Model of Huntington: Cytoprotection (ATP); Potency, µM (highest dose often 56.4 µM), without a hit: cytoprotection (ATP increase), hits mostly activators; PC12 HTT-Q103 induced, cytoprotection, ATP luminescence, 40 h; 230,000 compounds, 0.14% hits; AID 1471, 2008; further: potency means the concentration at half of the fitted maximal effect; % of control where 0% means no effect; nearly all actives have a fitted effect of over 45% in size
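PC12 cells with ecdysone-inducible HTT exon 1 Q103-GFP, induced with 100 nM tebufenozide and co-treated with library compounds in a dose series (1536-well, 1500 cells/well). Cytoprotection read as ATP content by ATPlite luminescence.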
ALDH1A1 inh: qHTS Assay for Inhibitors of Aldehyde Dehydrogenase 1 (ALDH1A1). Aldehyde dehydrogenase 1A1 (Homo sapiens), P00352. Purified ALDH1A1, NADH fluorescence, propionaldehyde substrate. Potency, µM (series often up to 75.3 µM), for inactives: top-dose activity, negative = inhibition, usual class: inhibitors. 220,000 compounds, 7.3% hits; active means well fitted inhibition curve with a large enough effect, not every such curve was filed as active; inconclusive means small, poorly fitted or top-dose-only effect, or another doubt; inactive means no such curve, though single readings can be large or run the other way;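 further: potency means the concentration at half of the fitted maximal effect; plate controls were no enzyme wells and a reference inhibitor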
JMJD2E inh: qHTS Assay for Inhibitors of Human Jumonji Domain Containing 2E (JMJD2E); JMJD2E catalytic domain, FDH-coupled NADH fluorescence (FDH is formaldehyde dehydrogenase); 230,000 compounds, 1.6% hits; Lysine-specific demethylase 4E (Homo sapiens), B2RXH2; Potency, µM (series often up to 57.1 µM), for the others: at the top dose activity change, negative = inhibition, most hits filed as inhibitors; active means well fitted inhibition curve with a large enough effect, not every such curve was filed as active; inconclusive means small, poorly fitted or top-dose-only effect, or another doubt; inactive means no such curve, though single readings can be large or run the other way;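 further: potency means the concentration at half of the fitted maximal effect; 0% = wells with enzyme and -100% = buffer wells without enzyme; nearly all actives have a fitted effect of over 50% in size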
HttQ103 aggreg: qHTS Multiplex Assay to Identify Dual Action Probes in a Cell Model of Huntington: Aggregate Formation (GFP); PC12 HttQ103-GFP aggregates, Acumen cytometry, 40 h; 220,000 compounds, 1.1% hits; AID 1688, 2009; Potency, µM (highest dose often 46.1 µM), without a hit: at the top dose activity change, negative = inhibition, usual class: inhibitors; further: potency means the concentration at half of the fitted maximal effect; on the % scale 0 is the no-effect control and ±100 the full control effect; nearly all actives have a fitted effect of over 60% in size
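Aggregate formation scored by laser-scanning cytometer (488 excitation, 500–530 emission) in lysed PC12 cells expressing Q103-GFP after 100 nM tebufenozide induction; library tested in dose series, with ATPLite reagent added in the multiplex.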
HPGD block: qHTS Assay for Inhibitors of HPGD (15-Hydroxyprostaglandin Dehydrogenase); 15-hydroxyprostaglandin dehydrogenase [NAD(+)] (Homo sapiens), P15428; purified HPGD, NADH fluorescence kinetic, PGE2 substrate; Potency, µM, for the others: at the highest dose activity change, negative = inhibition, actives largely listed as inhibitors; 150,000 compounds, 4.3% hits; active means well fitted inhibition curve with a large enough effect, not every such curve was filed as active; inconclusive means small, poorly fitted or top-dose-only effect, or another doubt; inactive means no such curve, though single readings can be large or run the other way; further: potency means the concentration at half of the fitted maximal effect; on the % scale 0 is the no-effect control and ±100 the full control effect
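20 nM HPGD preincubated 15 min at room temperature with compound in 50 mM Tris-HCl pH 8, 0.01% Tween 20. Started with 1 mM NAD+ and 30 uM prostaglandin E2; NADH fluorescence (360/450 nm) read 5 times over 30-s intervals, last minus first.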
CBFb-RUNX1 inh: qHTS Assay for Compounds Blocking the Interaction Between CBF-beta and RUNX1 for the Treatment of Acute Myeloid Leukemia | AlphaScreen CBFb-His/RUNX1-biotin binding, biochemical | AID 1477, 2009 | Potency, µM (series often up to 59.8 µM), for inactives: at the highest dose activity, negative = inhibition, actives largely listed as inhibitors | 230,000 tested, under 10 active | Runt-related transcription factor 1 (Homo sapiens) + Core-binding factor subunit beta …; further: % of control where 0% means no effect
Target sequence (Q01196 whole entry, looked up): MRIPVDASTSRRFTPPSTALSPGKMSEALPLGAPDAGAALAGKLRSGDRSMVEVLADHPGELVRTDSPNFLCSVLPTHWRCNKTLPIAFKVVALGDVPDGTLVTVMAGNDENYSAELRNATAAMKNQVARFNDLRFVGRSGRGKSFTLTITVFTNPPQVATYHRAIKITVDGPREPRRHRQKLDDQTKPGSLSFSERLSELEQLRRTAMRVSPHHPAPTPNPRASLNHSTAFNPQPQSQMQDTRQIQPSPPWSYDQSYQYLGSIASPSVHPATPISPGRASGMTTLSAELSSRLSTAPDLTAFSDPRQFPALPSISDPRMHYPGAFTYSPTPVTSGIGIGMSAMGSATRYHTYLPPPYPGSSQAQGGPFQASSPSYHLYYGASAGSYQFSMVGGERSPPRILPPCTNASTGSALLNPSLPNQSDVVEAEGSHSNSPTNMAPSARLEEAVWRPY
Target sequence (Q13951 whole entry, looked up): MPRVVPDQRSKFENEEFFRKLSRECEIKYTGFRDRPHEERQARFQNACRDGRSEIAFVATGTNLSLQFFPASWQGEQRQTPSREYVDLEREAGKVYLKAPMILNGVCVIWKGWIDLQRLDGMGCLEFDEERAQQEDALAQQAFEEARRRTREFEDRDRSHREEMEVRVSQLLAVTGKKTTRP
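Interaction loss through any mechanism counts as activity. Pre-formed complex of His-CBF-beta and biotin-RUNX1 (30 nM apiece) is incubated with compound 15 min, then with 50 ng nickel and 50 ng streptavidin beads for 90 min before AlphaScreen detection.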
The depositor's hits bear a star; ? = inconclusive; · = no result given; [ ] = dose if it differs, or a comment. A selection: hits, their analogues and other compounds. The true share with any hit is near 9.8%. Unless noted, the call rests on the fitted dose curve; in most records, active means well fitted curve in the direction sought with a large enough effect; inconclusive means small, poorly fitted or top-dose-only effect, or another doubt; inactive means no such curve, though single readings can be large; an effect the other way counts as inactive or inconclusive.

SMILES | HTT ATP protect | ALDH1A1 inh | JMJD2E inh | HttQ103 aggreg | HPGD block | CBFb-RUNX1 inh
Cc1cc(C)c2nc(NNC(=O)c3cc(-c4cccs4)nc4ccccc34)sc2c1 | · | ? | ? | ? | -16% | 1%[2.36 µM]
CN(C)c1nc(N(C)C)nc(N2CC(=O)N(c3ccccc3)C2=N)n1 | -23% | 1.4µM* | 0% | 16% | · | 11%
O=C1CCCc2nc(N3CCN(Cc4ccccc4)CC3)ncc21 | -22% | -4% | -6% | 11µM* | -18% | 2%
CCC(=O)Nc1ccc(NC(=S)NC(=O)Cc2ccccc2)cc1 | 3%[10 µM] | -7% | 2% | 16% | -27% | 0%
Nn1c(SCc2ccc(Br)cc2)nnc1-c1ccncc1 | -15% | -5% | -5% | 25% | · | 0%
Cc1cc(C)c(C#N)c(OCC(=O)c2ccccc2)n1 | 25% | 6.3µM* | 1% | -33% | 22µM* | 1%
COc1ccc(C2/C=C\CN(C(=O)C3CCCCC3)C(Cc3ccccc3)C(=O)N2Cc2ccc(F)cc2)cc1 (centres undefined) | · | · | · | · | · | 7%
CCCCCn1c(=O)c2ccccc2n2c(CCl)nnc12 | -29% | 25µM* | -14% | -26% | · | -5%
COc1ccc(S(=O)(=O)N=Nc2c(O)[nH]c3ccccc23)cc1 | -35% | 25µM* | ? | -11% | · | -1%
O=C(/C=C/c1ccco1)N(c1ccccn1)c1ccccn1 | -13%[10 µM] | ? | ? | ? | · | ?
COC(=O)Cc1c(C(=O)OC)nnn1-c1ccc(OC(F)(F)F)cc1 | -14% | -4% | 6% | -5% | · | 8%
CC(=NCC1CCNCC1)C1=C(O)CC(C)(C)CC1=O | 6% | -2% | 7% | -5% | 2% | 3%
N#C/C(=C\c1ccc[nH]1)C(=O)c1ccccc1 | 29%[10 µM] | ? | -9% | -2%[9.22 µM] | · | -3%
CC(C)Nc1nc(-c2ccccn2)nc(-c2ccccc2)c1C#N | -20% | -9% | -9% | 3.5µM* | · | -11%
CCOc1cc(C)cc2oc(=O)cc(-c3ccccc3)c12 | -7% | 22µM* | -26% | -7% | -12% | 20%
CCN(CCCNC(=O)c1c(C)cc(=O)oc1C)c1ccccc1 | 26%[10 µM] | 7.9µM* | 8% | 26% | -19% | 5%
CCOC(=O)c1nc(-c2ccc(OC)c(OC)c2)cnc1C#N | · | 1% | -16% | 1% | ? | -11%
Fc1ccc(NC(=S)NC2CCN(Cc3ccccc3)CC2)cc1 | 21%[10 µM] | 14µM* | 12% | -17%[9.22 µM] | · | 3%
CCOC(=O)CSc1nnc(CNC(=O)c2cccs2)n1-c1cc(C)ccc1C | -26% | -2% | -2% | 2% | · | 2%
COc1ccc(-n2c(=S)[nH]c3cc(C(=O)NCc4ccco4)ccc3c2=O)c(OC)c1 | -13% | 0.32µM* | 1% | 2% | -30% | 2%
COc1ccc(OC)c(C2=NOC(C(=O)N3CCCc4ccccc43)C2)c1 (centres undefined) | 9% | 11µM* | ? | 18% | -25% | -11%
O=C(CCc1nc(-c2ccccc2F)no1)Nc1ccc(Oc2ccccc2)cc1 | -89% | ? | 5% | 4µM* | -17% | 4%
Cc1nc(C)n(CC(O)COc2ccc3cc(Br)ccc3c2)n1 (centres undefined) | -18% | 14% | -1% | 13µM* | -20% | 4%
O=C(N1CCOCC1)C(F)(F)C(=O)N1CCOCC1 | -31% | 6% | 6% | 17% | -3% | 2%
COc1ccc(-c2nnc(SCCC(=O)O)n2-c2ccccc2)cc1 | 10%[0.074 µM] | ? | -2% | -3% | 32µM* | 8%
SMILES | HTT ATP protect | ALDH1A1 inh | JMJD2E inh | HttQ103 aggreg | HPGD block | CBFb-RUNX1 inh
CCOC(=O)CN(C(=O)COc1nc(C)cc(C)c1C#N)c1cccc(Cl)c1 | -16%[10 µM] | · | 2% | 2%[9.22 µM] | · | -1%
CN(C)c1ccc(N/C=C/C(=O)c2ccc(F)cc2)cc1 | 2%[10 µM] | -3% | 13µM* | 21% | -7% | -26%
O=C(Nc1ccccc1)Nc1nccs1 | -29% | -1% | -4% | 0% | -18% | 3%
O=C(O)c1cccc(-n2nnnc2SCc2ccccn2)c1 | -3% | -12% | 0% | -14% | ? | 7%
Cc1nc2cc(Nc3ccncc3)ccc2s1 | · | 15% | 0% | 3% | · | 4%
COc1cccc(/C=N/NC(=S)NC2CC3CC2C2C=CCC32)c1O (centres undefined) | -20%[10 µM] | · | -6% | -28%[9.22 µM] | · | 4%
CCOC(=O)c1c(NC(=S)Nc2ccc(F)cc2)sc2c1CCC2 | 9%[10 µM] | -11% | 4% | 3% | 1% | 0%
O=C(NC(=S)Nc1ccc2[nH]ncc2c1)c1ccccc1 | 6% | 10µM* | 3% | -8% | ? | -1%
CC(C)OC(=O)c1nn2c(C(F)(F)F)cc(-c3ccc(Br)o3)nc2c1Br | -4% | 18µM* | 5% | -11% | · | 10%
O=[N+]([O-])c1cc([N+](=O)[O-])c2cccnc2c1Oc1ccccc1O | -21%[10 µM] | ? | 22µM* | ? | · | ?
N#CC1=C2SCN(c3ccccc3)CN2C(=O)CC1c1ccccc1Cl (centres undefined) | -13% | 3.2µM* | ? | 0% | 7.9µM* | -5%
O=C(O)CSc1ccccn1 | -4% | -3% | -5% | -17% | -15% | 8%
[O-]/[N+](=C\c1ccc(F)cc1)c1ccccc1 | -4% | 20µM* | -18% | 34% | -7% | 4%
CC(C)(C)OC(=O)N1C2C=CC1C1=COCCN1C2=O (centres undefined) | · | · | · | · | · | 16%
